Legend:
Test in all cases: DAPPL (digital affinity profiling via proximity ligation, sequencing); 10 mM Tris-HCl pH 7.5, 50 mM NaCl, 1 mM DTT, 4% glycerol, room temperature, 30 min; GST-TFs on glutathione beads, 16-mer random dsDNA library, 0.1% formaldehyde crosslink after washing; high values mean tight binding
[1] = molecular target: T1, FLI1 (Homo sapiens, UniProt Q01543 1-452); settings: protein: recombinant; tags: N-terminal GST; dsDNA, one strand shown
T1 sequence: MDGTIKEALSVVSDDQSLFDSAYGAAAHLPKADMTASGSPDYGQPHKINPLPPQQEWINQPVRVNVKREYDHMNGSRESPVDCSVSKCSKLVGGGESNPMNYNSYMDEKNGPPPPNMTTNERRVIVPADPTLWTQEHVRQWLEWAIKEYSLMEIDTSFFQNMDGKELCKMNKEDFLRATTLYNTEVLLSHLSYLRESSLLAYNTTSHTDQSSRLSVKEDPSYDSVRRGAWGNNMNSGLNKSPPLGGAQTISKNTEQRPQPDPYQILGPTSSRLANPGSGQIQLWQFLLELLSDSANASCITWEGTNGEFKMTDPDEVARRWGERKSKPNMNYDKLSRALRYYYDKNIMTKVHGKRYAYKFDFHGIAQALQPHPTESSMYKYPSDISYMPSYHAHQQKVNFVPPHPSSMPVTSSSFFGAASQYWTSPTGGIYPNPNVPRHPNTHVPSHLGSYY
How it was run: (§1)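 Binding signal is each hexamer's read frequency for a factor divided by its frequency in the tag-only sample. The factors were GST-fused human transcription factors from yeast, captured on glutathione beads, DNA-barcoded and pooled with that sample. Pools were incubated with 200 nmole of a random double-stranded 16-mer DNA library in Tris/NaCl/DTT/glycerol buffer at room temperature for 30 min, then washed, crosslinked with 0.1% formaldehyde, proximity-ligated with BsaI/T4 ligase (1 h, 37 °C), PCR-amplified and sequenced on an Illumina NextSeq500.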

[2] = molecular target: T2, ELK1 (Homo sapiens, UniProt P19419 1-428); settings: protein: recombinant; tags: N-terminal GST; dsDNA, one strand shown
T2 sequence: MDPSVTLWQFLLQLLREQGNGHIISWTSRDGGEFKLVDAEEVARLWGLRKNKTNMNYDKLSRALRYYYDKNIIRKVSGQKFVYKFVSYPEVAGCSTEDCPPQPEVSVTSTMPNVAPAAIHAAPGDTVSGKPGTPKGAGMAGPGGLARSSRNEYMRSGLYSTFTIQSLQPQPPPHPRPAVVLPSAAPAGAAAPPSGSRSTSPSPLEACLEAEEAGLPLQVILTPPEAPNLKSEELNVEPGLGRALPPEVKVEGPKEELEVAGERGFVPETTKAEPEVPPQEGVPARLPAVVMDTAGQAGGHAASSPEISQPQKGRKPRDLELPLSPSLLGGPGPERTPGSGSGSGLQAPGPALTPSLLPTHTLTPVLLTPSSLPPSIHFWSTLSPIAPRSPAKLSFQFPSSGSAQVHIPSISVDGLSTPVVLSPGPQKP
How it was run: as §1

[3] = molecular target: T3, GABPA (Homo sapiens, UniProt Q06546 1-454); settings: protein: recombinant; tags: N-terminal GST; dsDNA, one strand shown
T3 sequence: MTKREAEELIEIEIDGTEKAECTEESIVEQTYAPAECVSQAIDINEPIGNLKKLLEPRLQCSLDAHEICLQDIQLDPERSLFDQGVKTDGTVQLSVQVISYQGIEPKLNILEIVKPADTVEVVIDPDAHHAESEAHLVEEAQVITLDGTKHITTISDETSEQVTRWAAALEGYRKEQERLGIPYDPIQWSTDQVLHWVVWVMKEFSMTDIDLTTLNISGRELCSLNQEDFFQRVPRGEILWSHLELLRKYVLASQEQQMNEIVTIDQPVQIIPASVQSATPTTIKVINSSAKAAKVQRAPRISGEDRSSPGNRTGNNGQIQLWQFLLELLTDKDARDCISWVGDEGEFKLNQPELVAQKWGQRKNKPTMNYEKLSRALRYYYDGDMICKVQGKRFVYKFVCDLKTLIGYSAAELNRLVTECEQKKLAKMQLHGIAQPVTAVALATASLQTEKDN
How it was run: as §1

[4] = molecular target: T4, ERG (Homo sapiens, UniProt P11308 1-479); settings: protein: recombinant; tags: N-terminal GST; dsDNA, one strand shown
T4 sequence: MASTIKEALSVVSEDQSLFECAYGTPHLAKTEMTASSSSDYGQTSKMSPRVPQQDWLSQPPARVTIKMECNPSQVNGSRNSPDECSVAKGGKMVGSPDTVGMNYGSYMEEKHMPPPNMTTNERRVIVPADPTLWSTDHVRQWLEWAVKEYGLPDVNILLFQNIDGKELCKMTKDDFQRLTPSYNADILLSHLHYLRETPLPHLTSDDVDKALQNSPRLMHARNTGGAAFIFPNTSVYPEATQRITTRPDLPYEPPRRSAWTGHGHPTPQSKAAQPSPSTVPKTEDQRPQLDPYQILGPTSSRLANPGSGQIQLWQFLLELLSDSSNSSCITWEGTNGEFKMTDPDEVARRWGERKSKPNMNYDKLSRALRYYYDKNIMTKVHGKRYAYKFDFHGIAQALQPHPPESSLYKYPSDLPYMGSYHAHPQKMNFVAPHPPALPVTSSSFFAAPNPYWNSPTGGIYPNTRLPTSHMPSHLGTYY
How it was run: as §1

[5] = molecular target: ELF1 (Homo sapiens, UniProt P32519 1-619); settings: protein: recombinant; tags: N-terminal GST; dsDNA, one strand shown
How it was run: as §1

[6] = molecular target: T5, EHF (Homo sapiens, UniProt Q9NZC4 1-300); settings: protein: recombinant; tags: N-terminal GST; dsDNA, one strand shown
T5 sequence: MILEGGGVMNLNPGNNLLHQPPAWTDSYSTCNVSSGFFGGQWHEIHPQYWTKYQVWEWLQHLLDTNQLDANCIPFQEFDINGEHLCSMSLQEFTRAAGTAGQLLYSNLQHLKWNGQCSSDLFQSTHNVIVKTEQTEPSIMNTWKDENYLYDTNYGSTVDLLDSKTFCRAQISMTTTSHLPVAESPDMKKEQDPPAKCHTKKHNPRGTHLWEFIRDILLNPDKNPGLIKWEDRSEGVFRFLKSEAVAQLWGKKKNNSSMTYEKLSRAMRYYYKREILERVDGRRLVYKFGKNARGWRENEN
How it was run: as §1

[7] = molecular target: SPIB (Homo sapiens, UniProt Q01892 1-262); settings: protein: recombinant; tags: N-terminal GST; dsDNA, one strand shown
How it was run: as §1

[8] = molecular target: T6, ELK3 (Homo sapiens, UniProt P41970 1-407); settings: protein: recombinant; tags: N-terminal GST; dsDNA, one strand shown
T6 sequence: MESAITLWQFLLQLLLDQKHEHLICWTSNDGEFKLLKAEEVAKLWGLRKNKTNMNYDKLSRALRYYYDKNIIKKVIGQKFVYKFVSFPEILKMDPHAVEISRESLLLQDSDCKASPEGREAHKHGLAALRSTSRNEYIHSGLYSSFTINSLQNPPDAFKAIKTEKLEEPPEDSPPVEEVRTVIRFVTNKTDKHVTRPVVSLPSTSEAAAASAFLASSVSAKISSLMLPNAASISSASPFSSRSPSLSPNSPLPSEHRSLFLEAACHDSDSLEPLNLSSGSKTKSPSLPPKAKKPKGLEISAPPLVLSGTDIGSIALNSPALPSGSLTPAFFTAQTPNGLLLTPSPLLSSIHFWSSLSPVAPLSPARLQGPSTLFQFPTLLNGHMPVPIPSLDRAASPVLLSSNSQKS
How it was run: as §1

[9] = molecular target: T7, FEV (Homo sapiens, UniProt Q99581 1-238); settings: protein: recombinant; tags: N-terminal GST; dsDNA, one strand shown
T7 sequence: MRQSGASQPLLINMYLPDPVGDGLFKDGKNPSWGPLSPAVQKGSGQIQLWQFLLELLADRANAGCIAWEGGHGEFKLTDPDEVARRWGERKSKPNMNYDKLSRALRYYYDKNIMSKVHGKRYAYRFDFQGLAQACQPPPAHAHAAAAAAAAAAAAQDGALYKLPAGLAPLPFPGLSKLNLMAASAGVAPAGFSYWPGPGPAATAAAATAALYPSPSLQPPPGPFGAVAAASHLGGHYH
How it was run: as §1

[10] = molecular target: HSF1 (Homo sapiens, UniProt Q00613 1-529); settings: protein: recombinant; tags: N-terminal GST; chain copies: 3; dsDNA, one strand shown
How it was run: as §1

[11] = molecular target: ELF4 (Homo sapiens, UniProt Q99607 1-663); settings: protein: recombinant; tags: N-terminal GST; dsDNA, one strand shown
How it was run: as §1

Chain of ELF4 (Q99607 whole entry): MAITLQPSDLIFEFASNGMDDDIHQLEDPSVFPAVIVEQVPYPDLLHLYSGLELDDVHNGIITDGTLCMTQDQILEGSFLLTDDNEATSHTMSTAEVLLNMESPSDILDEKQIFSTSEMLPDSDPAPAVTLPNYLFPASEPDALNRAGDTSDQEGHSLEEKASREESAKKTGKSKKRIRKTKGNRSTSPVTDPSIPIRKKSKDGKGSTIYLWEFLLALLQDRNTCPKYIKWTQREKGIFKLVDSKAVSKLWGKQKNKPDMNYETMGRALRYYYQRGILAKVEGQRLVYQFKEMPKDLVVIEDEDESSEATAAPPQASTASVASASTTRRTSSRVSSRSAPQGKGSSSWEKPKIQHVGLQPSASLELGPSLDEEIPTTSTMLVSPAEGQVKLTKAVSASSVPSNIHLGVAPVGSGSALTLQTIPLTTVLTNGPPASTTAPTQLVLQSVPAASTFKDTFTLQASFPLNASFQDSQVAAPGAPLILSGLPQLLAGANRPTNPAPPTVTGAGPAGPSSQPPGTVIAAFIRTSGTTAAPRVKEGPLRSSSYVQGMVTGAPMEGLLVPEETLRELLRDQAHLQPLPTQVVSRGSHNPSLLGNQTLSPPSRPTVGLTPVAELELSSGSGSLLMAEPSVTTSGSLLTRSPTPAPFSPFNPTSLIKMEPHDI
Chain of HSF1 (Q00613 whole entry): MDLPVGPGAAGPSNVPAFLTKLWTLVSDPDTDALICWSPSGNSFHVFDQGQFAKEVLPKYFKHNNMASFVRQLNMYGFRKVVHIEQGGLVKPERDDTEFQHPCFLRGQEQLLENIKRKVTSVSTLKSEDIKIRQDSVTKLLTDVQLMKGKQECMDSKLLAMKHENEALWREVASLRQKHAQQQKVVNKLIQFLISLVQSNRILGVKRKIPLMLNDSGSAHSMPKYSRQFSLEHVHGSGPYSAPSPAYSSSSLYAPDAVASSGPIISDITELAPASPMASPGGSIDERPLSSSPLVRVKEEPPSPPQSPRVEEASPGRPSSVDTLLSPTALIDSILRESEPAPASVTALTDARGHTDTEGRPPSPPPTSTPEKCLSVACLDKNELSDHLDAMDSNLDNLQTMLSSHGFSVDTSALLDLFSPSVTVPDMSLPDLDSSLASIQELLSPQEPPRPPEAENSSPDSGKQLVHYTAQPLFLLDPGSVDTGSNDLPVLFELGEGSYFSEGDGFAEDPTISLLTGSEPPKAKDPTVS
Chain of ELF1 (P32519 whole entry): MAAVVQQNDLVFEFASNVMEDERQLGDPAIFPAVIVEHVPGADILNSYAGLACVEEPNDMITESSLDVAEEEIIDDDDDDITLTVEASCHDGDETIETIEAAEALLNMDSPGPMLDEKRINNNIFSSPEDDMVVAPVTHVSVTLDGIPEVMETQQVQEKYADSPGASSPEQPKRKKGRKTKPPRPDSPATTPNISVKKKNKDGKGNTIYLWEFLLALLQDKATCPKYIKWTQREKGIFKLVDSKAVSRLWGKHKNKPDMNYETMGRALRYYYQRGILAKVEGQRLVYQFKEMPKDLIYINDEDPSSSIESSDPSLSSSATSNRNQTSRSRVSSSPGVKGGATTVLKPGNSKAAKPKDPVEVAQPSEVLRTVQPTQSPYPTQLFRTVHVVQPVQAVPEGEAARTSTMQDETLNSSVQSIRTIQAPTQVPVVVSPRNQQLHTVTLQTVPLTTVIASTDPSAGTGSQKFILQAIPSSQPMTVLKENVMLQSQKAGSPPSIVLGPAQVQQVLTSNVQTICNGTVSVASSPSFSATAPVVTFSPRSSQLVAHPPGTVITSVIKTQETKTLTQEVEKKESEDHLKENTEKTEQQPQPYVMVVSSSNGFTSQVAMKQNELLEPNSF
Chain of SPIB (Q01892 whole entry): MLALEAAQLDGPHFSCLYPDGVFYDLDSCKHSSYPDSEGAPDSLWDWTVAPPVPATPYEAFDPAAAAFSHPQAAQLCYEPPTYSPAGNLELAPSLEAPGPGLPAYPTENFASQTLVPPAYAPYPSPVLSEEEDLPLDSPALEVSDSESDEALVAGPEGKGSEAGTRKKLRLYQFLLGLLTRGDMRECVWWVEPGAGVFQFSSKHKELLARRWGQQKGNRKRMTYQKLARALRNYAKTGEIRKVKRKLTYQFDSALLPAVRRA

GATCCA
binding signal [1]: 1.01 fold enrichment (6-mer frequency, TF over GST control)
binding signal [2]: 1.08 fold enrichment (6-mer frequency, TF over GST control)
binding signal [3]: 1.16 fold enrichment (6-mer frequency, TF over GST control)
binding signal [4]: 1.03 fold enrichment (6-mer frequency, TF over GST control)
binding signal [5]: 1.04 fold enrichment (6-mer frequency, TF over GST control)
binding signal [6]: 1.07 fold enrichment (6-mer frequency, TF over GST control)
binding signal [7]: 1.08 fold enrichment (6-mer frequency, TF over GST control)
binding signal [8]: 1.02 fold enrichment (6-mer frequency, TF over GST control)
binding signal [9]: 1.07 fold enrichment (6-mer frequency, TF over GST control)
binding signal [10]: 1.21 fold enrichment (6-mer frequency, TF over GST control)
binding signal [11]: 1.05 fold enrichment (6-mer frequency, TF over GST control)

Source: paper PMC7862700, “An all-to-all approach to the identification of sequence-specific readers for epigenetic DNA modifications on cytosine”
